Screens as filed in PubChem.
Only some compounds are listed: those with a hit (about 0.63% of all), similar ones and a draw of the others.
TSHR antagonist: Antagonists of the Thyroid Stimulating Hormone Receptor: HTS campaign; Thyrotropin receptor (Homo sapiens), P16473; AID 504810, 2011; activity change, negative = inhibition, % at 11.5 µM; TSHR-expressing cells, TSH-stimulated cAMP HTRF, 2 h; hits give low values; hit rate 0.2% among 330,000;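 active = activity change below a set negative limit, meaning inhibition stronger than a set level, cut at about -70% in these data; inconclusive = activity change between two set negative limits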
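TSHR-expressing cells, 200/well, pre-treated with compound, then stimulated with EC80 TSH (4nM final) for 2 hours at 37 deg C. cAMP measured by competitive HTRF: anti-cAMP cryptate antibody in lysis buffer plus cAMP-d2, read after 30 minutes at room temperature.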
Pin1 inh: qHTS Assay to Find Inhibitors of Pin1; Potency, µM (doses to about 115 µM), most hits filed as inhibitors; Peptidyl-prolyl cis-trans isomerase NIMA-interacting 1 (Homo sapiens), Q13526; hit rate 0.009% among 390,000; AID 504891, 2011; Pin1 FP peptide displacement, HiFluor488, 10 min; active = well fitted inhibition curve with a large enough effect in the polarisation, with a control signal flat, not every such curve was filed as active; inconclusive = small, poorly fitted or top-dose-only effect, or effect the other way, or a change in a side signal; inactive = no such curve, though single readings can be large or run the other way; the % refers to the polarisation
Target sequence (Q13526 whole entry, looked up): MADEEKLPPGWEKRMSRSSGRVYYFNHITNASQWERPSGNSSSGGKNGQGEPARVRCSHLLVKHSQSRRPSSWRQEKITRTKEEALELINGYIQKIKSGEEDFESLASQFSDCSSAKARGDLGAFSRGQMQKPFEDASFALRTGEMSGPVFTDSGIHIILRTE
TCR activator: Activators of T cell receptors: qHTS campaign; primary human leukocytes, anti-CD3, IL-2 HTRF, 48 h; Potency, µM (highest dose often 9.22 µM), usual class: activators; 330,000 tested, under 10 active; active = well fitted activation curve with a large enough effect; inconclusive = small, poorly fitted or top-dose-only effect, or another doubt; inactive = no such curve, though single readings can be large or run the other way
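HTRF read-out of IL-2 secretion: europium cryptate donor excited at 320nm, d2 acceptor emission at 665nm. Cells were primary human leukocytes incubated 48 hr with compounds and a-CD3 beads, supplying TCR signal only.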
gsp ag: qHTS for Agonist of gsp, the Etiologic Mutation Responsible for Fibrous Dysplasia/McCune-Albright Syndrome: qHTS. Potency, µM (titrated, usually from 76.9 µM), actives largely listed as activators. hit rate 0.13% among 340,000. gsp mutant cells, cAMP HTRF, 30 min; active = well fitted activation curve with a large enough effect; inconclusive = small, poorly fitted or top-dose-only effect, or another doubt; inactive = no such curve, though single readings can be large or run the other way; cell line not stated here;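 note: phosphodiesterase inhibitor Ro 20-1724 added with compounds to block cAMP breakdown; nearly all actives have a fitted effect of over 60% in size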
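Cells stably selected in G418 were plated at 2000/well, grown 16-24 hr, then given compounds in DMSO with the PDE inhibitor […] (300 uM solution added) for 30 min at 37C; cAMP was read by HTRF.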
gsp antag: qHTS for Antagonists of gsp, the Etiologic Mutation Responsible for Fibrous Dysplasia/McCune-Albright Syndrome: qHTS; hit rate 0.4% among 340,000; Potency, µM (top dose mostly 76.9 µM), actives largely listed as inhibitors; gsp-mutant cells, cAMP HTRF, 30 min; AID 624288, 2012; calls by dose curve; cell line not stated here;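 note: intracellular cAMP measured with PDE inhibitor Ro 20-1724 present during compound exposure; nearly all actives have a fitted effect of over 65% in size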
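Cells in G418 medium, seeded 16-24 h, 37C; buffer exchange to DPBS + 1 mM CaCl2, 0.5 mM MgCl2, 0.05% BSA; cpds in DMSO + […] (300 uM stock), 30 min 37C; HTRF cAMP detection.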
Each line names hits and unclear results; the compound was inactive in the other large screens.

COCCCNC(=O)/C(C#N)=c1\s/c(=C\c2ccccc2OC(F)F)c(=O)n1CCCOC	Pin1 inh inconclusive
Cc1sc2ncnc(N3CCC(C(=O)NNC(=O)COc4ccc(Cl)cc4)CC3)c2c1C	gsp ag inconclusive, gsp antag 31.6µM (no result: TSHR antagonist)
O=C(NCc1cccnc1)c1cc(C(=O)C2CC2)c[nH]1	gsp antag 11µM
CCOCCCN(CC(=O)NC1CCCC1)C(=O)C(=O)Nc1ccc2c(c1)OCCO2	none
CC(=O)N1c2ccccc2C(C)(c2ccccc2)CC1(C)C (centres undefined)	TSHR antagonist -78
CCN(CC)c1ccc(/C=N\NC(N)=O)cc1	none
COc1ccc(CCNC(=O)c2ccc3c(c2)N(Cc2ccc(F)cc2)CCS3)c(OC)c1	gsp ag 7.1µM
CC(=O)N1CCN(c2ccc(Nc3ncnc4c3oc3ccccc34)cc2)CC1	gsp antag 28.2µM
O=C(Nc1ccc(N2CCN(C(=O)c3ccccc3)CC2)cc1)c1cc2ccccc2o1	gsp antag 35µM
O=C(Cc1ccccc1)NNC(=O)c1ccccc1C(=O)O	gsp ag inconclusive, gsp antag 11.2µM
COc1cc(C(C)=O)ccc1OCC(=O)Nc1ccc(C)c(S(=O)(=O)N2CCCCCC2)c1	gsp antag 32µM
NS(=O)(=O)c1ccc(CNC(=O)CCSCCC(=O)NCc2ccc(S(N)(=O)=O)cc2)cc1	none
O=C(Cc1ccccc1)NCC(=O)Nc1cccc(Br)c1	none
O=S(=O)(c1ccc(Cl)c(Cl)c1)N1CCc2nc3ccccc3n2CC1	none
O=C1NC(=S)S/C1=C/c1ccc(Oc2cnccn2)cc1	Pin1 inh inconclusive, gsp antag 11.2µM
COc1ccc2c(c1)C(=NNc1ccc(C(=O)O)cc1)c1cc(OC)ccc1-2	Pin1 inh inconclusive, gsp ag 13µM
COc1ccc(CNS(=O)(=O)c2ccc(-n3cccn3)cc2)cc1	none
CCOCCCNC(=O)c1cn(C)c2ccc(S(=O)(=O)N(C)C3CCCCC3)cc2c1=O	none (no result: Pin1 inh, TCR activator, gsp ag, gsp antag)
COCCCNCCCOc1ccc(C)cc1Br	none
COc1cc(C)nc(N(C)S(=O)(=O)c2ccccc2Cl)n1	gsp antag 32µM
CCC1(CC)Cc2ccccc2-c2[nH]c(=S)[nH]c(=O)c21	gsp ag 6.31µM (no result: TSHR antagonist)
c1ccc(CSc2ccc(-c3ccccn3)nn2)cc1	none
COCCn1c(CN2CCN(C(=O)c3ccco3)CC2)nc2c1c(=O)n(C)c(=O)n2C	gsp ag 18µM
COCCCn1c(=O)c2sccc2n2c(CCCC(=O)NCc3ccccc3OC)nnc12	gsp ag inconclusive
Brc1ccc(N/N=C(/N=Nc2nn[nH]n2)c2ccccc2)cc1	gsp antag 22.4µM (no result: Pin1 inh)
Cc1ccc(-n2c(C)cc(C(=O)CSc3nncs3)c2C)cc1	TSHR antagonist inconclusive, gsp antag 25µM
COc1ccc(OC)c(NC(=O)CSc2ncnc3c2cnn3-c2ccccc2Cl)c1	TSHR antagonist inconclusive, gsp antag 2µM
CCN1CCN(C2=C(NS(=O)(=O)c3ccc(C)cc3)C(=O)c3ccccc3C2=O)CC1	TSHR antagonist -79.4, gsp ag inconclusive
CC(=O)c1ccc(NC(=O)CSc2nnc(Cn3cnc4ccccc43)o2)cc1	none
CCN(CC(=O)Nc1cccc(F)c1)Cc1nc2ccccc2c(=O)[nH]1	gsp ag inconclusive, gsp antag 31.6µM
CNS(=O)(=O)c1ccc(OC)c(-c2nnc3c4ccccc4c(C)nn23)c1	gsp ag 15.8µM
Cc1ccc(OCC(=O)NNC(=O)C2CCN(c3ncnc4sc(C)c(C)c34)CC2)cc1	none
CCN(CC)C(=O)c1ccccc1NS(=O)(=O)c1ccc(OC)c(C(=O)N2CCOCC2)c1	none (no result: gsp antag)
